In paper PMC7862700, “An all-to-all approach to the identification of sequence-specific readers for epigenetic DNA modifications on cytosine”:

Assays:
Assay in all cases: DAPPL (digital affinity profiling via proximity ligation, sequencing); 10 mM Tris-HCl pH 7.5, 50 mM NaCl, 1 mM DTT, 4% glycerol, room temperature, 30 min; GST-TFs on glutathione beads, 16-mer random dsDNA library, 0.1% formaldehyde crosslink after washing; high values mean tight binding
[1] = target: T1, FEV (Homo sapiens, UniProt Q99581 1-238); settings: protein: recombinant; tags: N-terminal GST; dsDNA, one strand shown
T1 sequence: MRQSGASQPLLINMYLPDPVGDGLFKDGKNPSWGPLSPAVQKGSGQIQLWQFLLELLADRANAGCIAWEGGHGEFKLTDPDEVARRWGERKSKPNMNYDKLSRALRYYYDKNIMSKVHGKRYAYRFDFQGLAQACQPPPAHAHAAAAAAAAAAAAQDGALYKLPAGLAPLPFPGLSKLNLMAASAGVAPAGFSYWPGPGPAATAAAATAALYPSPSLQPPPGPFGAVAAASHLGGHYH
Method in brief: (§1)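 Binding signal is each hexamer's read frequency for a factor divided by its frequency in the tag-only sample. The factors were GST-fused human transcription factors from yeast, captured on glutathione beads, DNA-barcoded and pooled with that sample. Pools were incubated with 200 nmole of a random double-stranded 16-mer DNA library in Tris/NaCl/DTT/glycerol buffer at room temperature for 30 min, then washed, crosslinked with 0.1% formaldehyde, proximity-ligated with BsaI/T4 ligase (1 h, 37 °C), PCR-amplified and sequenced on an Illumina NextSeq500.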

[2] = target: ETV5 (Homo sapiens, UniProt P41161 1-510); settings: protein: recombinant; tags: N-terminal GST; dsDNA, one strand shown
Sequence of ETV5 (P41161 whole entry): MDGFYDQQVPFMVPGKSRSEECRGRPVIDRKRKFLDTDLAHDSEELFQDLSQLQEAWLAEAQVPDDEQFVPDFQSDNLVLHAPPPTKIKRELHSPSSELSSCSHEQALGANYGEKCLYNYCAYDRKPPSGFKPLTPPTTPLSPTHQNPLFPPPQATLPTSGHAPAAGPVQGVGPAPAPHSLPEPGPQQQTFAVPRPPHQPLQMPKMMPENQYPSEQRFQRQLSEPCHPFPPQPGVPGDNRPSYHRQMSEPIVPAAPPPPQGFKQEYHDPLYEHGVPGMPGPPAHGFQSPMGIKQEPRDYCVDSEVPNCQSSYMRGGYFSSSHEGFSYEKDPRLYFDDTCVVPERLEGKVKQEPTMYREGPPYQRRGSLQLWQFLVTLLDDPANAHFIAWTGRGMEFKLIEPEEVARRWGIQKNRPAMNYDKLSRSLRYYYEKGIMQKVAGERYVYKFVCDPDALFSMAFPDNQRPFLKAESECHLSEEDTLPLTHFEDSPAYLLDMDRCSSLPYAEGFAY
Method in brief: as §1

[3] = target: HSF1 (Homo sapiens, UniProt Q00613 1-529); settings: protein: recombinant; tags: N-terminal GST; chain copies: 3; dsDNA, one strand shown
Sequence of HSF1 (Q00613 whole entry): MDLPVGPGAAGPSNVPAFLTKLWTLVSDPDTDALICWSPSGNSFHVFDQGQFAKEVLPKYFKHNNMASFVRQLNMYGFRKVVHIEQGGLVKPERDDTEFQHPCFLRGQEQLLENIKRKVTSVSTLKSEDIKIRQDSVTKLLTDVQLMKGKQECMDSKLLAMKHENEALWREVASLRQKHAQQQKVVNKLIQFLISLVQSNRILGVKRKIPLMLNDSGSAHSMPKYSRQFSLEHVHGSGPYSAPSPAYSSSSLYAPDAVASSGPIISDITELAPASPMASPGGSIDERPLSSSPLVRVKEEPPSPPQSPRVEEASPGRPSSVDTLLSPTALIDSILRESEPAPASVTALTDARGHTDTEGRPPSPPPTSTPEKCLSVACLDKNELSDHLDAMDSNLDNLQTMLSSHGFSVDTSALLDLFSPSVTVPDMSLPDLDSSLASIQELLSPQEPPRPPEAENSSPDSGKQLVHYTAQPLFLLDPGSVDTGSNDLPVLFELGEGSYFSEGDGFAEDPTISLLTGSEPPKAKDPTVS
Method in brief: as §1

[4] = target: T2, SPIC (Homo sapiens, UniProt Q8N5J4 1-248); settings: protein: recombinant; tags: N-terminal GST; dsDNA, one strand shown
T2 sequence: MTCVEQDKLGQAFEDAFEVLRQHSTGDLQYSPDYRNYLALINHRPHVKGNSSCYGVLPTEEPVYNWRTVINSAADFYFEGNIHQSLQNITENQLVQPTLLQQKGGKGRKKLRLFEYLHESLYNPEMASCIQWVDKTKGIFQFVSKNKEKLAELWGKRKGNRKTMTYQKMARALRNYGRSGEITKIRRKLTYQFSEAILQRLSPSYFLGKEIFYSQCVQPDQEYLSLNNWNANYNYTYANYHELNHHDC
Method in brief: as §1

[5] = target: ELF4 (Homo sapiens, UniProt Q99607 1-663); settings: protein: recombinant; tags: N-terminal GST; dsDNA, one strand shown
Sequence of ELF4 (Q99607 whole entry): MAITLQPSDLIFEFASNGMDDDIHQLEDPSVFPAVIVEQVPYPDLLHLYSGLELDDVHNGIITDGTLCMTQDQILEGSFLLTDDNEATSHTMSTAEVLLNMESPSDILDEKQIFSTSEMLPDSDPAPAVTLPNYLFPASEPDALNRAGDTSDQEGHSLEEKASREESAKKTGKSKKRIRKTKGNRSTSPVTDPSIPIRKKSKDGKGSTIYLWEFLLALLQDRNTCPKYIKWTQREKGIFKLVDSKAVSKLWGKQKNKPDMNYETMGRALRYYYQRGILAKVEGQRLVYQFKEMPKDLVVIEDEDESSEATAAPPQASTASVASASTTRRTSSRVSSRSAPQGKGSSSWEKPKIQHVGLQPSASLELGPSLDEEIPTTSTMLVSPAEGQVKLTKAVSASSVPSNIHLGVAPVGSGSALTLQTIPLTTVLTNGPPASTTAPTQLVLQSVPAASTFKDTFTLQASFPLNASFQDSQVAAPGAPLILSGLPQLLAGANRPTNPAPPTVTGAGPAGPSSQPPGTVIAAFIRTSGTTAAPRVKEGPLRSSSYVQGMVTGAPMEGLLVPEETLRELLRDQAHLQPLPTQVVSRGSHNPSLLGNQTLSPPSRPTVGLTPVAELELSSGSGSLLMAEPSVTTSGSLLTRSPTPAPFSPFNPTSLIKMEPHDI
Method in brief: as §1

[6] = target: T3, ELK4 (Homo sapiens, UniProt P28324-2 1-405); settings: protein: recombinant; tags: N-terminal GST; dsDNA, one strand shown
T3 sequence: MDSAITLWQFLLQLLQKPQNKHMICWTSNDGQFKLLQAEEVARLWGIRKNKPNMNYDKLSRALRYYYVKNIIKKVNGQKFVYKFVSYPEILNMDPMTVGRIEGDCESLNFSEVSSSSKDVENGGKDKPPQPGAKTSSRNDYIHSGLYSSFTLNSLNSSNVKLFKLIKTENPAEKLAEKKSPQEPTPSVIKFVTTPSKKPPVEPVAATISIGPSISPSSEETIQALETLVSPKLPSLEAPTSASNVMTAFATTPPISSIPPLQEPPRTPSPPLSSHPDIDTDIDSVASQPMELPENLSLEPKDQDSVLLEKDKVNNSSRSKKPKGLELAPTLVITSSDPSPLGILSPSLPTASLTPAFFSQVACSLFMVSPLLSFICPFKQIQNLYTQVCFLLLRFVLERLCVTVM
Method in brief: as §1

[7] = target: T4, ETV2 (Homo sapiens, UniProt O00321 1-342); settings: protein: recombinant; tags: N-terminal GST; dsDNA, one strand shown
T4 sequence: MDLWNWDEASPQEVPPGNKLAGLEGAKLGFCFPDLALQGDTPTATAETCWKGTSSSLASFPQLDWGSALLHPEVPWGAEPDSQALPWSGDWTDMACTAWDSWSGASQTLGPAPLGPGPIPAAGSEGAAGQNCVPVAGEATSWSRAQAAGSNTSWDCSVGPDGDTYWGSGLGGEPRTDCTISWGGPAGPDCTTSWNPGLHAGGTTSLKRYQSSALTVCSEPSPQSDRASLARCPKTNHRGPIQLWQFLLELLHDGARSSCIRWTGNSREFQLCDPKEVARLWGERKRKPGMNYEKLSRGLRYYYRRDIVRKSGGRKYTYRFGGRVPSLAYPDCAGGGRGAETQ
Method in brief: as §1

[8] = target: T5, ELF3 (Homo sapiens, UniProt P78545 1-371); settings: protein: recombinant; tags: N-terminal GST; dsDNA, one strand shown
T5 sequence: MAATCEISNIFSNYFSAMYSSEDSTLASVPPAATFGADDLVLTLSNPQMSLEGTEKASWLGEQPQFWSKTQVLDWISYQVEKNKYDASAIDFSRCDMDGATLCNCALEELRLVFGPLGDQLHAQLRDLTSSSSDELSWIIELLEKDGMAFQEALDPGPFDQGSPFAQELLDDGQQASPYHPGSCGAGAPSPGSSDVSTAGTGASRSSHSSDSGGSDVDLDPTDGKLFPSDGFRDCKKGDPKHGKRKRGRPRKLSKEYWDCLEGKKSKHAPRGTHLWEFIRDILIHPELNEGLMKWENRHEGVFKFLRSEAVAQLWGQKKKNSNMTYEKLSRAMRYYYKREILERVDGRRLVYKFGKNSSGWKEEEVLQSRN
Method in brief: as §1

[9] = target: CRX (Homo sapiens, UniProt O43186 1-299); settings: protein: recombinant; tags: N-terminal GST; dsDNA, one strand shown
Sequence of CRX (O43186 whole entry): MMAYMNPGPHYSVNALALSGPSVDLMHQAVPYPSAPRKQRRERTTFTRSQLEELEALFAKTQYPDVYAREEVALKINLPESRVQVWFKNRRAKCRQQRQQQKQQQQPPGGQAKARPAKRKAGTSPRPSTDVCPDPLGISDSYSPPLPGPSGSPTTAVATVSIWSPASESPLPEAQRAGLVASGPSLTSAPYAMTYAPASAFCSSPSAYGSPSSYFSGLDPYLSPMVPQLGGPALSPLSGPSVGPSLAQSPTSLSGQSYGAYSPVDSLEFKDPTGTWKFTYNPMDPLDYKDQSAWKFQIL
Method in brief: as §1

[10] = target: ETV1 (Homo sapiens, UniProt P50549 1-477); settings: protein: recombinant; tags: N-terminal GST; dsDNA, one strand shown
Sequence of ETV1 (P50549 whole entry): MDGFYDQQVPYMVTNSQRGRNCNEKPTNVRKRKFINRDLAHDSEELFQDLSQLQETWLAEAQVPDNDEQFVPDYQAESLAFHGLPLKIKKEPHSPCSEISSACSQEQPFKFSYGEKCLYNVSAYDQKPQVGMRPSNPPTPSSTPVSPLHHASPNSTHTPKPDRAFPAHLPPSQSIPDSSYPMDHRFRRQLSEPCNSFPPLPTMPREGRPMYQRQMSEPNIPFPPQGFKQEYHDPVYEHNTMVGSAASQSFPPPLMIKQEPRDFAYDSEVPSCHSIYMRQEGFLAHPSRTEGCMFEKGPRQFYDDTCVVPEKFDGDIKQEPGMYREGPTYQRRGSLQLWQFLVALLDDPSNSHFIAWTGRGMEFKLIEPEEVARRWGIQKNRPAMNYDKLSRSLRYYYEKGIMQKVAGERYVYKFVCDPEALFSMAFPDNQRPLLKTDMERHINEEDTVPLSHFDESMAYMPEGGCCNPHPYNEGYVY
Method in brief: as §1

[11] = target: T6, ERF (Homo sapiens, UniProt P50548 1-548); settings: protein: recombinant; tags: N-terminal GST; dsDNA, one strand shown
T6 sequence: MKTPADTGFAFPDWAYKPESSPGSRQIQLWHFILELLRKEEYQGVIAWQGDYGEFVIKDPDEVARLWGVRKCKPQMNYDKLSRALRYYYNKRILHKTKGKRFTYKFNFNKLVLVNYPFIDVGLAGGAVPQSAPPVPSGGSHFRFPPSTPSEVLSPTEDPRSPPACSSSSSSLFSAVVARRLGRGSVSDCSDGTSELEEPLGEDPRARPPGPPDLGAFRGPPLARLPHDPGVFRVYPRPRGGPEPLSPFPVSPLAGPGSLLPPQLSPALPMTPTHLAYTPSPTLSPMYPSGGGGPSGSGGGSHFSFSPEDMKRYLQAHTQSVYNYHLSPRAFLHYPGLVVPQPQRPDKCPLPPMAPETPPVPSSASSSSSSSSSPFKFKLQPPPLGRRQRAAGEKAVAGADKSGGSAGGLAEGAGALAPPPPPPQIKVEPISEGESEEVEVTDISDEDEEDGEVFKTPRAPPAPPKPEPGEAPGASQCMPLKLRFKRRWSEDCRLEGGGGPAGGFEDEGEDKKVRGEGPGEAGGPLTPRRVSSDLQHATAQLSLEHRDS
Method in brief: as §1

[12] = target: T7, ETV3L (Homo sapiens, UniProt Q6ZN32 1-361); settings: protein: recombinant; tags: N-terminal GST; dsDNA, one strand shown
T7 sequence: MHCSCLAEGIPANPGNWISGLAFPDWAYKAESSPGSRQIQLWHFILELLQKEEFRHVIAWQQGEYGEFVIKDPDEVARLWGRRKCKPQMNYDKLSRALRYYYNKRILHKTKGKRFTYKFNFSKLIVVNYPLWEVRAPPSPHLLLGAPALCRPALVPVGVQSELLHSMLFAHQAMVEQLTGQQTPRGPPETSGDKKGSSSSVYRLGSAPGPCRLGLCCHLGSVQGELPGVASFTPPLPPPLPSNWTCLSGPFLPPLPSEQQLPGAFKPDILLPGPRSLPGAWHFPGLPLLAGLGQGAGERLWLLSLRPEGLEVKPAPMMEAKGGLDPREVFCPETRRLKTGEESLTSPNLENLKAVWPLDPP
Method in brief: as §1

[13] = target: T8, ETS2 (Homo sapiens, UniProt P15036 1-469); settings: protein: recombinant; tags: N-terminal GST; dsDNA, one strand shown
T8 sequence: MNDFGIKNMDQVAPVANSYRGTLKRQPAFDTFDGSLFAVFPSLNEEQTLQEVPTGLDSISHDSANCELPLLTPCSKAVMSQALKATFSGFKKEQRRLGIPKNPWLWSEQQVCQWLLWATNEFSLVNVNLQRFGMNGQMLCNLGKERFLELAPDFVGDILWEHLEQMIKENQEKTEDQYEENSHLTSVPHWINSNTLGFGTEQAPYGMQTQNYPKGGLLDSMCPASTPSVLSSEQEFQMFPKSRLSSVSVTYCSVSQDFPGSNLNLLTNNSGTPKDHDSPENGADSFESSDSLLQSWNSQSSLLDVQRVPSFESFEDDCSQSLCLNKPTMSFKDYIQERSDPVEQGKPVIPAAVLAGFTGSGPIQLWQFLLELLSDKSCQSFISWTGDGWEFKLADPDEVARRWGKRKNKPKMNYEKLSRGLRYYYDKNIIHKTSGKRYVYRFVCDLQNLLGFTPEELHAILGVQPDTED
Method in brief: as §1

[14] = target: T9, SPDEF (Homo sapiens, UniProt O95238 1-335); settings: protein: recombinant; tags: N-terminal GST; dsDNA, one strand shown
T9 sequence: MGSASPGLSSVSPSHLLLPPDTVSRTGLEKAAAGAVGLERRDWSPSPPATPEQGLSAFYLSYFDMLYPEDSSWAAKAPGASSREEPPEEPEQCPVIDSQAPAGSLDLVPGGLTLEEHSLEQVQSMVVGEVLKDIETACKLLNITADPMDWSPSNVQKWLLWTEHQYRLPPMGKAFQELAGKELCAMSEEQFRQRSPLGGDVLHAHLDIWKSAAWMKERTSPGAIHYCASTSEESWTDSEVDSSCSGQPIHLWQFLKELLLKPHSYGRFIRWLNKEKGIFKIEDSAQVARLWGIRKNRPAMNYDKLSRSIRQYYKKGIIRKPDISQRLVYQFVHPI
Method in brief: as §1

[15] = target: T10, ETV7 (Homo sapiens, UniProt Q9Y603 1-341); settings: protein: recombinant; tags: N-terminal GST; dsDNA, one strand shown
T10 sequence: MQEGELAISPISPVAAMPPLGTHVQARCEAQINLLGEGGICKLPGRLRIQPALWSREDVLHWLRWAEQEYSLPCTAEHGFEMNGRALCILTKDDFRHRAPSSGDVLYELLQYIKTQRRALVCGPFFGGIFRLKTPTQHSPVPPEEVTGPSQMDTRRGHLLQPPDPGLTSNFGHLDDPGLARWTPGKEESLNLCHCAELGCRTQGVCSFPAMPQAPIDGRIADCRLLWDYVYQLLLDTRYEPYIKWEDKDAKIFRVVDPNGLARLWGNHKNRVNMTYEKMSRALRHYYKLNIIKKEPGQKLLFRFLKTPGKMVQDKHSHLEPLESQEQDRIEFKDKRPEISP
Method in brief: as §1

[16] = target: T11, ELF5 (Homo sapiens, UniProt Q9UKW6-2 1-255); settings: protein: recombinant; tags: N-terminal GST; dsDNA, one strand shown
T11 sequence: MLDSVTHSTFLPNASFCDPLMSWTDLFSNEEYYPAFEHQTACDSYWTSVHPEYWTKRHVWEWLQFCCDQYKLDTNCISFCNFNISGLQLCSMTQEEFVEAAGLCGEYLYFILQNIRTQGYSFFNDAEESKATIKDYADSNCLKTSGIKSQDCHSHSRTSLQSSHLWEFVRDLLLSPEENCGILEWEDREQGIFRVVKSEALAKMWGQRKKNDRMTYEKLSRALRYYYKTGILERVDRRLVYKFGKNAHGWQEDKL
Method in brief: as §1

[17] = target: T12, ETV3 (Homo sapiens, UniProt P41162-2 1-143); settings: protein: recombinant; tags: N-terminal GST; dsDNA, one strand shown
T12 sequence: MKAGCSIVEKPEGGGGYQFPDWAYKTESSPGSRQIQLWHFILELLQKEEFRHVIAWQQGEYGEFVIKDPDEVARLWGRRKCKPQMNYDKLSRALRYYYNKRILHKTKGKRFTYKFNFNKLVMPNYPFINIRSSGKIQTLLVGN
Method in brief: as §1

[18] = target: ETV6 (Homo sapiens, UniProt P41212 1-452); settings: protein: recombinant; tags: N-terminal GST; dsDNA, one strand shown
Sequence of ETV6 (P41212 whole entry): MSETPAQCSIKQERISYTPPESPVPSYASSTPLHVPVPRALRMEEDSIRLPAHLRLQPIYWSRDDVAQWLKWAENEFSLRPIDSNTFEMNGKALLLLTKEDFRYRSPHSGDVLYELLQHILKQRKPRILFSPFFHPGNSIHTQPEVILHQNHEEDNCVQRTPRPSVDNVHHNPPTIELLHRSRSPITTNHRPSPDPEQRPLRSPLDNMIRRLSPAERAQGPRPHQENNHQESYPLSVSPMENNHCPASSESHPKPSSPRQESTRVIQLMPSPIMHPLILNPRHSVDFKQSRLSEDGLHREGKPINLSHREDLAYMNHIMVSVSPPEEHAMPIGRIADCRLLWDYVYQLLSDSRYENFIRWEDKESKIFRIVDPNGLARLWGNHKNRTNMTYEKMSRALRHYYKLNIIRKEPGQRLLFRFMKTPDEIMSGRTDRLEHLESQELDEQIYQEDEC
Method in brief: as §1

In the case of ATAAAC, the binding signal [1] is reported as 1.13 fold enrichment (6-mer frequency, TF over GST control), the binding signal [2] is reported as 1.19 fold enrichment (6-mer frequency, TF over GST control) and the binding signal [3] is reported as 1.27 fold enrichment (6-mer frequency, TF over GST control). For the same sequence, the binding signal [4] was 1.2 fold enrichment (6-mer frequency, TF over GST control), the binding signal [5] was 1.16 fold enrichment (6-mer frequency, TF over GST control) and the binding signal [6] was 1.13 fold enrichment (6-mer frequency, TF over GST control). The binding signal [7] was 1.19 fold enrichment (6-mer frequency, TF over GST control), the binding signal [8] was 1.13 fold enrichment (6-mer frequency, TF over GST control) and the binding signal [9] was 1.5 fold enrichment (6-mer frequency, TF over GST control). The binding signal [10] was 1.11 fold enrichment (6-mer frequency, TF over GST control), the binding signal [11] was 1.19 fold enrichment (6-mer frequency, TF over GST control) and the binding signal [12] was 1.18 fold enrichment (6-mer frequency, TF over GST control). For the same sequence, the binding signal [13] was 1.18 fold enrichment (6-mer frequency, TF over GST control), the binding signal [14] was 1.16 fold enrichment (6-mer frequency, TF over GST control) and the binding signal [15] was 1.05 fold enrichment (6-mer frequency, TF over GST control). The binding signal [16] was 1.17 fold enrichment (6-mer frequency, TF over GST control), the binding signal [17] was 1.1 fold enrichment (6-mer frequency, TF over GST control) and the binding signal [18] was 1.19 fold enrichment (6-mer frequency, TF over GST control).
